# Screening data (PubChem BioAssay)
# Shiga inhibitor = Shiga toxin inhibition. Vero cells, Shiga toxin protein synthesis inhibition reporter. inhibition, % at 38.7 µM. actives 9.2% (n = 290,000); in the data active = inhibition mostly above about 28%, no sharp cut-off; inactive = mostly below about 43%; also: 0% is about no effect
# Cycloheximide cs = affects cycloheximide protein synthesis inhibition readout, counter-screen | cell reporter, cycloheximide protein synthesis inhibition counterscreen | max response, % | actives 12% (n = 300,000) | AID 2314; in the data active = max response mostly above about 13%, no sharp cut-off; inactive = mostly below about 14%; also: read at 38.3 µM for the half of the compounds with a filed dose; 0% is about no effect
# HCV inhibitor = inhibitors of hepatitis C virus infection; Huh7.5.1 HCVcc-Cre infection, luciferase reporter, 44 h; Potency, µM (series often up to 41.8 µM), for the others: at the top dose activity change, negative = inhibition, hits mostly inhibitors; actives 3.4% (n = 340,000); active = well fitted inhibition curve with a large enough effect; inconclusive = small, poorly fitted or top-dose-only effect, or another doubt; inactive = no such curve, though single readings can be large or run the other way; also: potency is read from the fitted curve at half-maximal effect; % is scaled to controls: 0 for no effect and ±100 for the full control effect
#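 A cell-based infection assay in which seeded cells (1,000 per well) receive test compound after 4 h, are inoculated with HCVcc-Cre at approximately 0.5 moi, and are incubated 44 h before luminescence detection.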
# FMDV inh = antivirals against foot and mouth disease virus; AID 1159524; Potency, µM (top dose mostly 57.9 µM), inactives show at the top dose activity change, negative = inhibition, hits mostly inhibitors; FMDV antiviral cell-based qHTS; actives 1.2% (n = 410,000); calls by dose curve; tested in HEK293T cells; also: read-out not given here; potency is read from the fitted curve at half-maximal effect; % is scaled to controls: 0 for no effect and ±100 for the full control effect; nearly all actives have a fitted effect of over 45% in size
# LASV entry inh = inhibitors of Lassa virus binding or cell entry; Lassa virus pseudotype entry inhibition, cell reporter; Potency, µM (series often up to 37.9 µM), for the others: at the highest dose activity change, negative = inhibition, most hits filed as inhibitors; actives 1.2% (n = 300,000); calls by dose curve; tested in HEK293 cells; also: potency is read from the fitted curve at half-maximal effect; % is scaled to controls: 0 for no effect and ±100 for the full control effect; nearly all actives have a fitted effect of over 50% in size
# MARV entry inh = Marburg virus entry inhibition | actives 1.8% (n = 300,000) | Potency, µM (doses to about 37.8 µM), for the others: top-dose activity change, negative = inhibition, most hits filed as inhibitors | AID 540276 | Marburg virus pseudotyped entry inhibition, cell reporter; calls by dose curve; tested in HEK293 cells; also: potency is read from the fitted curve at half-maximal effect; % is scaled to controls: 0 for no effect and ±100 for the full control effect
# * = called active by the depositor; ? = inconclusive; nt = no result given; [ ] = dose if it differs, or a comment. An excerpt weighted towards active compounds, which were near 13% of everything screened.
SMILES,Shiga inhibitor,Cycloheximide cs,HCV inhibitor,FMDV inh,LASV entry inh,MARV entry inh
Nc1ccc(C(=O)OCCCc2nc3cc4ccccc4cc3[nH]2)cc1,26,16,-16%,23%,nt,nt
Cc1cc(NC(=O)CSc2nnc(C)c(=O)n2N)no1,5,-5,-9%,6%,-2%[46.1 µM],3%[46.1 µM]
CCOc1ccc(NC(=O)c2nnn(CC(=O)Nc3ccccc3OC)c2N)cc1,31,19*,?,22%,2%,-3%
Clc1cc(-c2ccccc2)nc(-c2ccccc2)n1,nt,nt,?,-10%,?,14%
Cc1ccc(CNC(=O)CC2Nc3c4ccccc4nc(=S)n3C2=O)cc1 (stereo unspecified),-5,13,nt,nt,nt,nt
CCN(CC)CCCn1c(C)cc2c(c1=O)C(c1cccc(Cl)c1)C(C#N)=C(N)O2 (stereo unspecified),1,-3,-6%,2%,?,11µM*
CCn1c2ccccc2c2cc(NC(=O)c3cccc(OC)c3)ccc21,95*,20*,11µM*,23%,?,?
Cc1cc(/C=C2\SC(=S)NC2=O)c(C)n1-c1ccccc1,58*,44*,2%,5%,?,?
CC(C)CNC(=O)N1c2ccccc2Sc2ccccc21,-9,-2,-2%,-10%,?,?
Cc1cccc(-n2nnnc2SCC(=O)Nc2cccc(S(N)(=O)=O)c2)c1,-11,-1,?,-9%,nt,nt
O=C1C=C(c2cccc(O)c2)C[C@@H](c2ccc(F)cc2)C1,nt,nt,-17%,-12%,nt,nt
O=C(Nc1cccc(-c2nc3ccccc3[nH]2)c1)c1cccc(NC(=O)c2ccco2)c1,-19,-7,3.5µM*,32µM*,?,13µM*
O=C(NC(=Nc1ccccc1)N1CCOCC1)Nc1ccccc1,26,11,15%,nt,3%,-1%
COc1ccc(C=NNC(=O)NN=Cc2ccc(OC)c(OC)c2)cc1OC,nt,nt,-28%,12%,?,?
N#Cc1c(N2CCCC2)nc(N)c2c(N)nc(N3CCCC3)cc12,47*,31*,?,12%,?,?
Cc1ncc(CO)c2c1Oc1nc(-c3ccccc3)nc(SCC(=O)N3CCOCC3)c1C2,-7,-11,?,-19%,?,?
CCCCCC(=O)Nc1nc(C)c(-c2csc(Nc3ccc(Cl)cc3)n2)s1,7,1,-22%,-8%,nt,nt
CC(C)C(=O)Nc1cccc(-c2cnc3ccccc3n2)c1,35,21*,-28%,52%,-2%,?
O=C(NCCc1ccccc1)N1c2ccccc2Sc2ccccc21,15,10,?,28µM*,-5%,?
O=C(N/N=C/c1cn(CCOc2ccccc2)c2ccccc12)c1ccncc1,25,1,18%,7%,?,0%
COc1ccccc1CNC(=O)CN1C(=O)CSc2ccc(S(=O)(=O)N3CCCC3)cc21,-2,6,-13%,-3%,-14%[46.1 µM],nt
O=C(O)CSC1=NC(=Nc2ccc(Cl)cc2)C2(CCCCC2)N1c1cccc(C(=O)O)c1,37,-2,0%,-11%,-1%,?
Cc1cc(NC(=O)c2cc(-c3ccco3)on2)no1,-11,3,13%,52%,9%,8%
COCCCNCCC(CCC(C)C)c1ccc2c(c1)OCO2 (stereo unspecified),-8,-3,14µM*,19%,?,?
O=C1/C(=C/c2ccc([N+](=O)[O-])cc2)CCC1C1CCCC1 (stereo unspecified),31,18*,15%,25%,?,?
SMILES,Shiga inhibitor,Cycloheximide cs,HCV inhibitor,FMDV inh,LASV entry inh,MARV entry inh
O=C(O)CC1(Cc2nc(-c3cccs3)no2)CCCC1,-3,-5,19%,8%,nt,nt
N#Cc1ccsc1NC(=O)c1ccc(Cl)c([N+](=O)[O-])c1,99*,51*,-3%,-13%,nt,nt
CC(C)(C)n1nnnc1C(c1cccs1)N1CCN(C/C=C/c2ccccc2)CC1 (stereo unspecified),nt,nt,nt,-12%,nt,nt
CC(C)CCNC(=O)CN1C(=O)COc2ccc(S(=O)(=O)N3CCOCC3)cc21,nt,nt,nt,?,-7%[46.1 µM],3%[46.1 µM]
O=C(NC(=S)Nc1ccc(N2CCOCC2)c(Cl)c1)c1cccs1,60*,30*,-14%,2%,3%[46.1 µM],?
CCOC(=O)C1=C(C)OC2(O)c3ccccc3C(=O)C12O (stereo unspecified),-9,3,10%,-6%,nt,nt
CCCc1cc(=O)[nH]c(SCCc2ccccc2)n1,30,12*,0%,39%,nt,nt
Cc1cc(C(F)(F)F)c(C#N)c(SCC(=O)Nc2nc3cc(Br)ccc3s2)n1,33*,39*,0%,?,?,?
CCOCCOC(=O)c1ccc(NC(=O)/C=C/c2ccc(OC)c(OC)c2)cc1,nt,nt,nt,20µM*,-2%[46.1 µM],nt
COC(=O)c1ccc(CO/N=C/c2ccc(OC)cc2)o1,58*,53*,12%,16%,nt,18%[46.1 µM]
CC(C)(C)OC(=O)N1CCC[C@H]1c1nnc(SCc2ccc(Cl)cc2Cl)o1,30,-3,?,40µM*,?,8.9µM*
Clc1ccc(OCc2nnc3n2CCCCC3)c(Cl)c1,56*,28*,-13%,32%,nt,nt
N/C(=N\OC(=O)COc1ccccc1Cl)c1ccccn1,65*,45*,34%,-10%,7.3µM*,?
CCCCCNS(=O)(=O)c1cc(C)ccc1OC,3,-1,7%,107%,7%,6%
COc1cccc2cc(S(=O)(=O)c3ccc(F)c(C)c3)c(=O)oc12,nt,nt,nt,-8%,0%[46.1 µM],4%[46.1 µM]
CCC1C(=O)CC(c2ccc([N+](=O)[O-])cc2)NC1c1ccc([N+](=O)[O-])cc1 (stereo unspecified),-15,1,-3%,-15%,?,?
Brc1ccc(C2=CC(c3ccco3)n3nnnc3N2)cc1 (stereo unspecified),57*,16*,20%,4%,7%,18%
COCCNC(=O)c1ccc2c3n(nc2c1)-c1ccccc1CO3,41*,30*,0%,24%,nt,nt
Clc1ccc(CN2CCc3nc(N4CCN(c5ccccn5)CC4)ncc3C2)cc1,nt,nt,nt,?,0%[46.1 µM],nt
CNC(=O)c1sc(-c2cccs2)nc1C,34,36*,7%,55%,4%,7%[46.1 µM]
